Screening results from PubChem.
Hits are enriched below; roughly 2.4% of the tested compounds scored in any of these assays.
D2 PAM-1 – Beta-Arrestin HTS for Positive Allosteric Modulators of the Human D2 Dopamine Receptor: Potentiators. D(2) dopamine receptor (Homo sapiens), P14416. DiscoveRx D2 beta-arrestin cells, luminescence, 90 min; 100% = 57 uM dopamine signal. potentiation, % (test concentration not listed). 0.23% of 360,000 active. AID 624464, 2012; in the data active = potentiation above about 50%
Target sequence (P14416 whole entry, looked up): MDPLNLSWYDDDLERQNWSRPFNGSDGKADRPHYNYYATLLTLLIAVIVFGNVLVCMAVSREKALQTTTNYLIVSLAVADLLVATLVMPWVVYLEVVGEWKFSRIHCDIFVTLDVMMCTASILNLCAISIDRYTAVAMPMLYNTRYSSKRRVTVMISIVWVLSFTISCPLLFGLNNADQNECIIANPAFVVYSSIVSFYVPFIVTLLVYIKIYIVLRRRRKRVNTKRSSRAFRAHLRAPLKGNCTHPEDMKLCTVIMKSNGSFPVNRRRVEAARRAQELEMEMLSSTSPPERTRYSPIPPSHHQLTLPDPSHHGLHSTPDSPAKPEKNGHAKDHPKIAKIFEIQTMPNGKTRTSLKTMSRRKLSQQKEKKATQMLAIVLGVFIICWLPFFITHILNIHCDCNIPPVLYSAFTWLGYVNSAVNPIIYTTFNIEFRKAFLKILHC
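D2 cells co-treated with compound plus 50 nM dopamine (EC20) for 90 min at 37 deg C to detect potentiation. Beta-arrestin recruitment was read as enzyme-fragment luminescence after 1 h at ambient temperature. Full response was set by 57 uM dopamine.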
D2 PAM-2 – HTS Assay for Positive Allosteric Modulators of the Human D2 Dopamine Receptor: Primary Screen for Potentiators | potentiation, % at 10 µM | AID 485347, 2010 | D(2) dopamine receptor (Homo sapiens), P14416 | HEK293 T-REx D2, calcium flux, EC20 dopamine potentiation | 0.34% of 340,000 active;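 active = potentiation over 3 SD above the plate norm, cut at about 30% in these data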; note: 0% is about no effect
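Using a no-wash calcium dye in inducible, force-coupled HEK293 Trex cells expressing D2, we tracked fluorescence each second for 180 s after compound, then for 180 s after EC20 dopamine to detect augmented signalling.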
D2 ag-1 – Beta-Arrestin HTS for Positive Allosteric Modulators of the Human D2 Dopamine Receptor: Agonists; 0.084% of 360,000 active; activation, % (no concentration beside the values); DiscoveRx PathHunter D2 beta-arrestin, luminescence, 90 min; 100% = 57 uM dopamine signal; D(2) dopamine receptor (Homo sapiens), P14416; in the data active = activation above about 40%
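DiscoveRx PathHunter D2 beta-arrestin cells (2,100/well) attached overnight, then compound-stimulated 90 min at 37 C in HBSS/10 mM HEPES/0.1% Tween-20 buffer; beta-galactosidase complementation read by luminescence after 1 h at ambient temperature. Dopamine 57 uM final (EC100) as control.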
D2 ag-2 – HTS Assay for Allosteric Agonists of the Human D2 Dopamine Receptor: Primary Screen for Agonists | D(2) dopamine receptor (Homo sapiens), P14416 | HEK293 T-REx D2 cells, calcium flux agonist mode | activation, % at 2 µM | 0.53% of 340,000 active;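 active = activation over 3 SD above normal in the single-dose calcium agonist read, cut at about 30% in these data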; note: 0% is about no effect
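Tetracycline-induced HEK293 T-REx cells with force-coupled D2 receptor, plated overnight at 30 C, loaded with no-wash calcium dye. After a 10 s baseline, compound was pin-added and calcium flux read kinetically for 180 s; calcium rises flagged agonists.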
D2 antagonist – HTS Assay for Allosteric Antagonists of the Human D2 Dopamine Receptor: Primary Screen for Antagonists | D(2) dopamine receptor (Homo sapiens), P14416 | HEK293 TREx D2 cells, calcium flux, dopamine EC80 | inhibition, % at 10 µM | 2% of 340,000 active | AID 485344, 2010; in the data active = inhibition above about 30%; inactive = below that, where a call was filed; note: 0% is about no effect
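Cells plated overnight at 30 C with tetracycline; no-wash calcium dye, 30–90 min RT; 10 s baseline; compound pinned; 180 s read; EC80 dopamine added; another 180 s read.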
Starred values were filed as active, the others as inactive; ? = inconclusive; / = no result shown.

SMILES | D2 PAM-1 | D2 PAM-2 | D2 ag-1 | D2 ag-2 | D2 antagonist
COc1ccc(F)cc1S(=O)(=O)NC1CC(C)(C)NC(C)(C)C1 | 0 | 35* | -2 | 0 | -14
COc1cnc(-c2cccc(C(F)(F)F)c2)c(NC(=O)c2cc3ccccc3s2)n1 | 4 | / | 1 | / | /
CCOc1ccc(-n2c(SCc3ccc(C(=O)OC)o3)nc3c([nH]c4ccccc43)c2=O)cc1 | / | -9 | / | 2 | /
Cc1ccc2c(c1)-c1c(c(C(=O)N3CCN(c4cc(Cl)ccc4C)CC3)nn1C)CS2 | / | 1 | / | 1 | /
CC1CC(C)(C)Nc2ccc(OC(=O)c3ccco3)cc21 (configuration not stated) | 112* | 10 | ? | 1 | 0
Clc1cccc(-c2csc(-c3nc(-c4ccc(Br)s4)cs3)n2)c1 | / | -3 | / | 1 | /
COc1cccc(-c2nnc(-c3ccccc3NC(=O)c3cccc(C(F)(F)F)c3)o2)c1 | / | -4 | / | 1 | /
S=C1Nc2ccccc2Sc2ccc(Cl)cc21 | 10 | 14 | 0 | 0 | -1
COc1ccc(CN2CCc3nc(SCC(=O)Nc4cc(C)cc(C)c4)[nH]c(=O)c3C2)cc1 | / | -14 | / | 0 | /
CN(C)CCCN1C(=O)c2cccc3c([N+](=O)[O-])ccc(c23)C1=O | 63* | -4 | ? | 1 | 1
O=C(CNC(=O)c1ccc(Cl)cc1)OCC(=O)c1ccc2c(c1)OCCO2 | -11 | 14 | -2 | 0 | 41*
NS(=O)(=O)c1cccc(NC(=O)COC(=O)C2(c3cccc(F)c3)CCCC2)c1 | 7 | -8 | 4 | -2 | 51*
O=C(COc1ccccc1[N+](=O)[O-])N/N=C/c1ccc(O)cc1 | 72* | 13 | 13 | 0 | 4
CC(=O)c1ccc(NC(=O)CSc2nnc3ccc(-c4ccc(Cl)cc4)nn23)cc1 | / | 13 | / | / | /
COc1cc(NS(=O)(=O)c2ccc(NC(=O)/C=C/c3ccc([N+](=O)[O-])cc3)cc2)ncn1 | 102* | 9 | -5 | 0 | -4
COc1cccc(OC(=O)N2CCOCC2)c1 | -10 | -10 | -18 | 0 | 2
O=S(=O)(c1cccs1)N1CCN(C/C=C/c2ccccc2)CC1 | -20 | -2 | -2 | 1 | -5
Cc1cc(C)n(CC(=O)O)n1 | 5 | 12 | -4 | 0 | -21
COc1ccc(N2CCN(CCCNC(=O)CCC(=O)N3CCOc4ccc(Cl)cc43)CC2)cc1 | -39 | -27 | -6 | 0 | -4
O=C(c1ccc(F)cc1)C1CCN(C(=O)c2ccc(F)cc2)CC1 | 1 | 1 | -2 | 0 | 41*
O=C(NCCCN1CCCCC1)c1ccc2c(c1)NC(=O)c1ccccc1S2 | -9 | -18 | 1 | 0 | 11
CC(=O)N(Cc1ccccc1)C(CC(=O)NCc1ccccc1)C(=O)O (configuration not stated) | -5 | / | -4 | / | /
CCOC(=O)c1cc(-c2ccccc2)n(CCC(=O)Nc2nc3c(C)cccc3s2)c1C | / | 17 | / | 0 | /
CC(C)Cc1nc(N2CCC(C(N)=O)CC2)c2nnn(Cc3ccccc3)c2n1 | -10 | / | -3 | / | /
CC1CC=C(O)C12OCC(C)(C)CO2 (configuration not stated) | 6 | / | 3 | / | /
SMILES | D2 PAM-1 | D2 PAM-2 | D2 ag-1 | D2 ag-2 | D2 antagonist
CCn1c(=O)c(C(=O)NNC(=O)c2ccccc2Cl)c(O)c2ccccc21 | -10 | / | -2 | -3 | -17
CC(C)CNc1nc(NC(C)(C)C)nc(Oc2ccc(=O)n(-c3ccccc3)n2)n1 | / | -2 | / | 0 | /
O=C(Nc1ccc(S(=O)(=O)Nc2nccs2)cc1)c1cccc(N2C(=O)c3ccccc3C2=O)c1 | -8 | 4 | -1 | 0 | -12
Cc1nn(C)c(C)c1CCC(=O)N1CCCC(Nc2ccc(C(C)C)cc2)C1 (configuration not stated) | -7 | 36* | -1 | 0 | -24
COc1ccc(NC2=C(C(C)=O)C(c3ccc(N(C)C)cc3)C(C(C)=O)C(C)(O)C2)cc1 (configuration not stated) | 51* | 1 | -4 | 0 | -1
Cc1cc(Br)ccc1OCCCCN1CCC(C)CC1 | -37 | -13 | -3 | 1 | 35*
COc1cccc2cc(C(=O)NCc3ccccn3)c(=O)oc12 | 8 | -4 | -2 | 0 | 44*
Cc1cc(C)nc(Sc2ccc([N+](=O)[O-])cc2[N+](=O)[O-])n1 | 70* | 10 | 9 | 0 | -7
CN(C)c1ccc(/C=C/C(=O)c2c(O)c3ccccc3oc2=O)cc1 | 2 | 4 | 4 | 39* | -2
COc1cccc2ccc(CC(O)(c3ccccc3)c3ccccc3)nc12 | -7 | / | -3 | / | /
O=C1Nc2ccccc2CCc2ccccc21 | 0 | -2 | 2 | 0 | 36*
Cc1cc(Cl)ccc1OCC(=O)Nc1c(C(=O)c2ccccc2)oc2ccccc12 | / | -9 | / | 0 | /
O=[N+]([O-])c1nn(-c2ccc3c(c2)OCCO3)n(O)c1=NCc1ccc(F)cc1 | 143* | 15 | ? | -1 | -11
Cc1ccc(C)c(N(CC(=O)NC2CCCC2)C(=O)CCC(=O)Nc2cc(C)on2)c1 | -1 | -24 | 0 | 0 | 36*
O=[N+]([O-])c1ccccc1S(=O)(=O)N(CC(O)CN1CCCCC1)c1ccccc1 (configuration not stated) | -8 | -8 | -4 | 0 | 8
O=C(COC(=O)/C=C/c1ccc(Cl)cc1)Nc1ccccc1 | -7 | 41* | -2 | 0 | -2
CCN1CCN(CCCN(Cc2ccco2)C(=S)Nc2cc(Cl)ccc2C)CC1 | -14 | -19 | -9 | -2 | 42*
O=C(Oc1ccc(=O)[nH]n1)c1ccccc1 | -5 | / | -3 | / | /
CCc1ccccc1NC(=O)N1CCN(Cc2nc3ccc(C)cc3o2)CC1 | / | -1 | / | 2 | /
Cc1cc(F)c(F)c(C(=O)N2CCC(C)CC2)c1Cl | 0 | -10 | 1 | -1 | 32*
CN1CCC=C(C(=O)N2c3ccccc3Sc3ccc(Cl)cc32)C1 | -5 | -20 | -2 | 0 | 39*
C=CCNc1nc(N2CCOCC2)nc(N2CCOCC2)n1 | 1 | -14 | 0 | -1 | 31*
CC1c2ccccc2SC(CCCN(C)C)c2ccccc21 (configuration not stated) | -39 | -27 | -2 | 6 | 50*
CCCCN(C(=O)c1ccc(C#N)cc1)c1c(N)n(CCC)c(=O)[nH]c1=O | -5 | -3 | -3 | -2 | 42*
N#Cc1ccc(OCc2c(-c3ccccc3)nnn2CC(=O)O)cc1 | 0 | / | -2 | / | /
